# Measured values: PubChem BioAssay (NCI)
# The panel holds about 83,000 compounds, 20% with a hit somewhere; the sample as a whole holds those more often.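 Percent growth is the endpoint: 0 to 100 indicates growth inhibition (40 means 60% inhibition), 0 means no net growth, and negative values indicate cell death.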 Unmarked numbers belong to inactive results. Calls of active or inactive are those of the source. How the source made its calls: active means growth percent below 10; inactive means the rest.
# What was measured:
# Test in all cases: NCI-60 one-dose screen, 48 h (100 = growth as untreated, 0 = no growth, -100 = all killed)
# Settings in all cases: 10 µM
# NCI-H23 lung = system: NCI-H23 lung
# NCI-H226 lung = system: NCI-H226 lung
# NCI-H322M lung = system: NCI-H322M lung
# HOP-62 NSCLC = system: HOP-62 NSCLC
# NCI-H460 lung = system: NCI-H460 lung
# HOP-92 NSCLC = system: HOP-92 NSCLC
# NCI-H522 lung = system: NCI-H522 lung
# A549/ATCC NSCLC = system: A549/ATCC NSCLC
# 786-0 renal = system: 786-0 renal
# COLO 205 colon = system: COLO 205 colon
# DU-145 prostate = system: DU-145 prostate
# K-562 leukemia = system: K-562 leukemia
# MALME-3M melanoma = system: MALME-3M melanoma
# MDA-MB-231 breast = system: MDA-MB-231 breast
# RXF 393 renal = system: RXF 393 renal
# SF-268 CNS = system: SF-268 CNS
# SF-295 CNS = system: SF-295 CNS
# SF-539 CNS = system: SF-539 CNS
# UACC-257 melanoma = system: UACC-257 melanoma
# M14 melanoma = system: M14 melanoma
Structure (SMILES),growth (NCI-H23 lung),growth (NCI-H226 lung),growth (NCI-H322M lung),growth (HOP-62 NSCLC),growth (NCI-H460 lung),growth (HOP-92 NSCLC),growth (NCI-H522 lung),growth (A549/ATCC NSCLC),growth (786-0 renal),growth (COLO 205 colon),growth (DU-145 prostate),growth (K-562 leukemia),growth (MALME-3M melanoma),growth (MDA-MB-231 breast),growth (RXF 393 renal),growth (SF-268 CNS),growth (SF-295 CNS),growth (SF-539 CNS),growth (UACC-257 melanoma),growth (M14 melanoma)
COc1ccsc1/C=N/NC(=O)c1[nH]c2ccc(Br)cc2c1-c1ccccc1,9.07% (active),17.2%,34.3%,26.3%,0.114% (active),-5.64% (active),-34.4% (active),11.7%,1.8% (active),-32.4% (active),11.7%,1.22% (active),22.3%,3.17% (active),30.8%,17.2%,-7.83% (active),-18.5% (active),11.4%,5.95% (active)
O=C(O)CCCCCCCCCCN1C(=O)/C(=C/c2cnc(-c3ccccc3)s2)SC1=S,55.9%,103%,80.6%,115%,29.6%,52.1%,38.2%,46.1%,79.3%,141%,80.4%,23.6%,103%,100%,116%,112%,83.3%,110%,101%,101%
Cc1ccc2nc3c(nc2c1)c1cc(I)ccc1n3CCN(C)C,17.8%,39.9%,20%,31.3%,-2.92% (active),37.2%,31.4%,13.5%,23.6%,-55.8% (active),13%,4.47% (active),9.73% (active),14.8%,29.8%,45.4%,17.3%,26.4%,41.9%,16.3%
O=C(c1ccc(O)cc1)C1[C@H](c2ccc(Br)cc2)[C@@H](c2ccccc2)NC12C(=O)Nc1ccc(Br)cc12 (some centres undefined),-54.4% (active),-34.5% (active),10.4%,-36.2% (active),6.63% (active),-21.3% (active),-41.6% (active),13.4%,-5.43% (active),-85.2% (active),9.58% (active),3.5% (active),-49.3% (active),-67.7% (active),-62.9% (active),10.6%,-22.7% (active),-17.8% (active),49.1%,14.8%
COc1ccc(/C(C)=N/N=C2C(=O)N(C)c3ccc(Br)cc32)cc1S(N)(=O)=O,64.1%,43.6%,80.8%,36.2%,74.8%,28.1%,45.5%,86.1%,71.4%,102%,86.1%,93.1%,64.2%,56.7%,57.4%,33.4%,47.4%,43.3%,83.1%,87.1%
Cc1ccc2nc(-c3ccc(-c4nnc(SCC(=O)Nc5ccc(Cl)cc5)o4)cc3)[nH]c2c1,29.1%,9.53% (active),27.6%,61.8%,6.19% (active),84.9%,51.1%,29.1%,68.5%,46.1%,45%,18%,26.2%,10.6%,,68.6%,21.4%,57%,102%,53.6%
Cc1ccc(NCC(=O)Nn2c(COc3ccccc3)nc3ccccc3c2=O)cc1,67.8%,66.3%,85.9%,27.4%,81.4%,58.1%,71.7%,77.9%,66.4%,85%,85.9%,88.2%,80.8%,62%,51.3%,49.8%,58%,51.4%,83.6%,93.3%
CCCn1c(=O)c2[nH]c(-c3ccc(OCc4nc5ccc(C#N)cc5[nH]4)cc3)nc2n(CCC)c1=O,81.5%,51.2%,76.3%,77.9%,66.2%,78.5%,71.1%,79.9%,72.1%,94.9%,79%,41.6%,73.2%,30.8%,,80.4%,76.7%,64.9%,99.5%,99.6%
O=C(CN1CCN(c2ncnc3c2cnn3-c2ccccc2)CC1)Nc1nncs1,-55.1% (active),43.9%,84.8%,-52.7% (active),-22.1% (active),-70.9% (active),-79.3% (active),-32.5% (active),-80.9% (active),-50.2% (active),-96.1% (active),10.6%,-67.3% (active),29.7%,-71.3% (active),-34.4% (active),-31.4% (active),-88.2% (active),54.3%,4.82% (active)
O=C(c1ccc(O)cc1)C1[C@H](c2ccccc2Br)[C@@H](c2ccccc2)NC12C(=O)Nc1ccc(Cl)cc12 (some centres undefined),-34.8% (active),-7.3% (active),27%,6.01% (active),9.99% (active),-1.49% (active),-47.1% (active),-4.7% (active),2.9% (active),-76.9% (active),32.5%,7.61% (active),-10.7% (active),-57.3% (active),-19.5% (active),27.7%,-6.39% (active),8.24% (active),25%,28.4%
O=c1[nH]c2ccccc2cc1CSc1ccc(Nc2nccc(-c3ccc(Cl)cc3)n2)cc1,-26.6% (active),-70.5% (active),0.401% (active),-68% (active),-59.6% (active),-68.1% (active),2.64% (active),-39.7% (active),-80.1% (active),-16% (active),-52% (active),36.2%,-54.3% (active),-56.1% (active),,2.16% (active),-90.8% (active),-89% (active),54.1%,30.8%
OCCCNc1oc(-c2ccccc2)nc1[P+](c1ccccc1)(c1ccccc1)c1ccccc1,-1.07% (active),-5.46% (active),31.9%,17.9%,3.97% (active),-24.1% (active),2.08% (active),29.6%,11.2%,-52.3% (active),8.36% (active),11.1%,-26% (active),-8.13% (active),,6.17% (active),2.62% (active),4.68% (active),-10.3% (active),10.1%
Nc1nc(-c2ccccc2)cs1,42%,63.4%,99.4%,52%,73.2%,60.9%,-4.11% (active),55.7%,93.7%,108%,66.7%,28.2%,74.4%,61.8%,,48.3%,37.7%,53.4%,81.9%,72.2%
CC1=C(c2cc(-c3ccc(Cl)cc3)c(C#N)c(N)n2)C(c2ccccc2)NC(=S)N1 (centres undefined),76.1%,64.4%,96.4%,81.3%,82.6%,105%,49.4%,90.1%,67%,80.5%,51.3%,36.9%,4.96% (active),51.9%,,51%,78.1%,39.9%,77.7%,49.8%
